In all, about 310,000 compounds went through this assay and about 14,000 (4.5%) showed an effect of 50% or more. Effects have a minus sign here. For the sample, strong results were picked, then their nearest neighbours and some compounds at random.
Target: human ether-à-go-go-related gene (hERG) potassium channel (human, UniProt Q12809)
Test: primary screen, population patch clamp on CHO cells stably expressing hERG; higher = less effect of the substance
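Note: peak tail current of the secondary pulse compared with the same well before compound.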

human ether-à-go-go-related gene (hERG) potassium channel, sequence (Q12809 whole entry, looked up): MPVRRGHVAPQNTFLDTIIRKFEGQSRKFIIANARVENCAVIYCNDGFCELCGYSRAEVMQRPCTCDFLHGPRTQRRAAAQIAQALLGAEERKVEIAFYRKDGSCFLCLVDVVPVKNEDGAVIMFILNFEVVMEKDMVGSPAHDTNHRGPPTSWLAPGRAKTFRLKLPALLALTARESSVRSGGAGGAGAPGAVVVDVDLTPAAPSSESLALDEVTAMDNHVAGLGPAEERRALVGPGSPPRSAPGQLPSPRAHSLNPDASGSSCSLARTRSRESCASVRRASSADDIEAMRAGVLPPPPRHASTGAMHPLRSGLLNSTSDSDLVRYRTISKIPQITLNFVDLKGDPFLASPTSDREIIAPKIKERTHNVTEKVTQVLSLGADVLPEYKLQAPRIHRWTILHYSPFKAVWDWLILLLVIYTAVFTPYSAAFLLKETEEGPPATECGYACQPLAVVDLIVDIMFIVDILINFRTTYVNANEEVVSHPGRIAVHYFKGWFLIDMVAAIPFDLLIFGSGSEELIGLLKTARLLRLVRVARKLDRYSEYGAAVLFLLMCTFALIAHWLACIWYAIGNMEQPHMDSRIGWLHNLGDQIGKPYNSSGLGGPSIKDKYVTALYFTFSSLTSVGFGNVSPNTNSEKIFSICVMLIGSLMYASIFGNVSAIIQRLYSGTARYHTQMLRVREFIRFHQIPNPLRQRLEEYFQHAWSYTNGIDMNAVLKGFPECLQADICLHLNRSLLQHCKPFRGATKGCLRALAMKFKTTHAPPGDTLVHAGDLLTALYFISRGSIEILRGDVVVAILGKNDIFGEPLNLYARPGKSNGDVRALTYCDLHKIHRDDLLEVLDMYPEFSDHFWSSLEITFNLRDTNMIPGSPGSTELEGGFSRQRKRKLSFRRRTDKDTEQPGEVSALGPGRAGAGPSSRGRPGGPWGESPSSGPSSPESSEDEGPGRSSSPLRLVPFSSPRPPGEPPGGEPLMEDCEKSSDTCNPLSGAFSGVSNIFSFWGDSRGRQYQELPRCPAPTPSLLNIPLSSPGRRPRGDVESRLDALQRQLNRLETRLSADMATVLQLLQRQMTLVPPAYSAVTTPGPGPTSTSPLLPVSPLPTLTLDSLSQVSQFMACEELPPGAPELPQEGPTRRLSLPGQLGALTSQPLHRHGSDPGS

Row | SMILES | hERG current change (%, negative = inhibition) at 10uM [%]
1 | COc1ccccc1OC(=O)c1ccc(SC)cc1OC | -24
2 | CC(Sc1nnc(C2CC2)n1C1CC1)C(=O)Nc1ccccc1C#N (stereo not drawn) | -10
3 | CCN1CC(CN(C)Cc2nc(-c3ccc(C(F)(F)F)cc3)no2)CC1=O (stereo not drawn) | -28.9
4 | NC(=O)C1CCN(C(=O)c2ccc(F)c(S(=O)(=O)N3CCOCC3)c2)CC1 | -0.931
5 | CC(Oc1ccc(-c2ccccc2)c(F)c1)c1ccn(S(=O)(=O)c2ccc(Br)cc2)n1 (stereo not drawn) | 7.43
6 | COc1ccc2[nH]cc(C(=O)CCl)c2c1 | 8.92
7 | O=C(O)CCCSc1nccn1-c1ccccc1 | 22.3
8 | O=C(OCC(=O)N(Cc1ccccc1)Cc1ccccc1)c1ccccc1O | 5.67
9 | CC(=O)Nc1cccc(NC(=O)CSc2nnc(NC(=O)c3ccco3)s2)c1 | 4.45
10 | CCOC(=O)C1CCCN(Cc2cc(=O)oc3cc(C)c(C)cc23)C1 (stereo not drawn) | -19.3
11 | O=S(=O)(c1ccc(NC(=S)N2CCN(c3ccc(O)cc3)CC2)cc1)N1CCOCC1 | 2.83
12 | Cc1ccc(Nc2nc(=O)c3cccnc3s2)c(Br)c1 | 3.27
13 | CC(C(=O)N1CCN(c2ccc([N+](=O)[O-])cc2)CC1)N1C(=O)C2CC=CCC2C1=O (stereo not drawn) | -72.2
14 | CCCn1c(CCNC(=O)c2cccs2)nc2ccccc21 | -36.1
15 | Cl.NC1=NC(c2cccc(Cl)c2)N(CCc2ccc(F)cc2)C(N)=N1 (stereo not drawn) | 15.6
16 | CC(C)NC[C@H](O)COc1ccc(CC(N)=O)cc1 | 12.8
17 | CCN1CCN(c2ccc(S(=O)(=O)N3CCCCC3)cc2NC(=O)c2ccc(C)o2)CC1 | -75.7
18 | CC(c1ccccc1)N1CC(C(=O)N2CCN(c3ccc(F)cc3)CC2)CC1=O (stereo not drawn) | -65.3
19 | CSc1ccccc1C(=O)NCC(c1ccco1)N(C)C (stereo not drawn) | 16.9
20 | Cc1ccc(-n2cc(S(=O)(=O)c3ccc(C)cc3)[nH]c2=O)cc1 | 4.72

Row | SMILES | hERG current change (%, negative = inhibition) at 10uM [%]
21 | COc1ccccc1Nc1nc(N)nc(CN2CCCCC2)n1 | -54.9
22 | CCOc1ccccc1NC(=O)c1ccc(Cl)c(NC(=O)CC(c2ccccc2)c2ccccc2)c1 | 2.16
23 | COc1ccc(-c2cc(C(=O)NCC3CCCO3)c3cc(C)ccc3n2)cc1 (stereo not drawn) | -3.03
24 | Cc1cccc(NC(=O)N2CCN(Cc3ccc(Cl)cc3)CC2)c1 | -50.7
25 | CCOC(=O)N1CCC(NC(=O)c2cccc3c2C(=O)N(Cc2cccnc2)C3)CC1 | -13.9
26 | O=C(CSc1nncn1-c1cccnc1)Nc1cccc(C(F)(F)F)c1 | -57.7
27 | CN(C(=O)COC(=O)c1ccccc1Nc1ccccc1)C1CCS(=O)(=O)C1 (stereo not drawn) | -41.4
28 | CCCCCC(=O)Nc1ccc(-c2cn3cccnc3n2)cc1 | 16.4
29 | Cc1nn(C(=O)c2ccco2)c(C)c1Sc1ccc(Br)cc1 | -4.64
30 | Cc1ccc(NC(=O)CCNC(=O)c2ccc([N+](=O)[O-])cc2)cc1S(=O)(=O)N1CCOCC1 | -47.4
31 | CSc1nc(-c2ccccc2)nc(N2CCCC2)c1C(C)=O | -10.8
32 | CCCc1nn(C)c2c(=O)[nH]c(-c3ccccc3OCC)nc12 | 7.87
33 | CC(C)OP(=O)(c1ccccc1)c1ccccc1 | -3.71
34 | COc1cc(C(=O)NC(=S)NNC(=O)c2ccc3c(c2)OCO3)cc(OC)c1OC | 8.08
35 | O=C(CCCNC(=O)c1ccc(Cl)cc1)Nc1ccc(F)c(S(=O)(=O)N2CCOCC2)c1 | -33.6
36 | CCOC(=O)c1cnn(-c2ccc(C)cc2)c1N | -1.1
37 | C=CCn1c(=O)n2ncnc2c2c3c(sc21)CCCC3 | -59.3
38 | COn1c(-c2ccc(Cl)cc2)nc2ccc(Cl)cc21 | -4.56
39 | CCOC(=O)C1CCN(C(=O)COC(=O)C2CCN(S(=O)(=O)c3ccc(C)c(C)c3)CC2)CC1 | -3.24
40 | CC(=O)N1CCN(c2ccc(N=Cc3c(O)n(-c4ccc(Cl)cc4)c(=O)[nH]c3=O)cc2)CC1 | 1.55

Row | SMILES | hERG current change (%, negative = inhibition) at 10uM [%]
41 | CCc1ccccc1N1CCN(S(=O)(=O)c2ccc(F)c(C)c2)CC1 | 4.43
42 | CCn1c(=O)cc(OCC(=O)NCCCN2CCC(C)CC2)c2ccccc21 | -8.39
43 | CC(=O)N1CN(C2CC(C)(C)NC(C)(C)C2)Cc2c1sc1c2CCCC1 | 6.77
44 | COc1ccc(Cl)cc1NC(=O)CN(C)Cc1ccc(OC)c(OC)c1 | -9.72
45 | COC(=O)[C@]1(C)N[C@H](c2ccc(-c3ccc(F)cc3)cc2)[C@@H]2C(=O)N(C)C(=O)[C@@H]21.O=C(O)C(F)(F)F | -1.3
46 | CCN(CC(=O)NCc1ccc(F)cc1)C(=O)C1CCN(C(=O)Nc2ccccc2)CC1 | -7.79
47 | Cc1nc(/N=C(\N)NC(=O)NC2CCCCC2)nc2ccccc12 | -21
48 | CCn1cc(C(=O)NCCCOC)c(=O)c2cc(S(=O)(=O)N3CCC(C)CC3)ccc21 | -10.3
49 | CC#CC(=O)N1CCC(CCC(=O)N(C)Cc2ccccc2)CC1 | -7.72
50 | CC1CCN(C(=O)c2cccc(S(=O)(=O)N3CCN(c4ccccc4)CC3)c2)CC1 | 2.41
51 | CCN(CC)CCN1CCn2c3c(c4cc(C)ccc42)CCCC31.Cl (stereo not drawn) | -76.3
52 | CCOC(=O)C1CCN(C(=S)NC2CC3C=CC2C3)CC1 (stereo not drawn) | -54.3
53 | CCN(CC)C(=O)/C(=C\c1cccc([N+](=O)[O-])c1)NC(=O)c1ccco1 | -24
54 | CCOC(=O)C1CCN(C(=O)COC(=O)COc2ccc(Cl)cc2)CC1 | 13.3
55 | CC1Cc2ccccc2N1C(=O)COC(=O)Cc1ccc(F)cc1 (stereo not drawn) | -13.9
56 | CN(C(=O)CSc1nc2cc(C(=O)O)ccc2c(=O)n1Cc1ccccc1)C1CCS(=O)(=O)C1 (stereo not drawn) | 37.8
57 | COc1cc(C(=O)NCC(c2ccco2)N2CCCC2)ccc1OCc1ccccc1 (stereo not drawn) | -40.5
58 | CCOC(=O)c1c(CN2CCC(C)CC2)oc2ccc(OC)cc12 | -51.2
59 | CC(C)C(=O)Nc1ccccc1N1CCN(C(=O)c2ccccc2)CC1 | -14.2
60 | C[N+](C)(C)CCN(Cc1ccc(Cl)cc1)c1ccccn1.[I-] | -14.4

— publication PMC4336329 (PLoS ONE, 2015)
